Results on 24 compounds are retold here after PubChem BioAssay (EPA / NIEHS).

For experiment [1], the target named is guinea pig Serotonin, 5-Hydroxytryptamine Receptor 4 (5HT4), HTR4 (gene 100135548) (UniProt O70528). As to the kind of experiment: NVS_GPCR_g5HT4: NovaScreen (NVS) G Protein-Coupled Receptor Assay for guinea pig Serotonin, 5-Hydroxytryptamine Receptor 4 (5HT4) (AID 2283294). In outline: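 Compounds first screened in duplicate at 25 uM, actives followed up in concentration series. Binding measured as displacement of specific radioligand from guinea pig striatal membranes, 1 h, filter-based scintillation read-out versus DMSO baseline.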
guinea pig Serotonin, 5-Hydroxytryptamine Receptor 4 (5HT4), HTR4 (gene 100135548), sequence (O70528 whole entry, looked up): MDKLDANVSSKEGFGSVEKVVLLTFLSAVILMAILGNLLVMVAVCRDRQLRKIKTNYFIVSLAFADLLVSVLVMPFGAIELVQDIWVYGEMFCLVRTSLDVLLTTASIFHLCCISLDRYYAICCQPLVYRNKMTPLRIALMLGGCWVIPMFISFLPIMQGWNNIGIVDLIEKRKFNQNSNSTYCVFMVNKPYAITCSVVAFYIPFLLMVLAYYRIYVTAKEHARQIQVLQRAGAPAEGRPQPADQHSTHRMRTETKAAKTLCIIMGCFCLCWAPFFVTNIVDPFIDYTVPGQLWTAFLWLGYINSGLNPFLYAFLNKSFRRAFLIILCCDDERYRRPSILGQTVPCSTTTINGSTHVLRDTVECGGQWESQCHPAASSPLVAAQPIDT

Experiment [2] concerns rat Adrenergic, Alpha 1B Receptor (Adra1B), gene 24173. As to the kind of experiment: NVS_GPCR_rAdra1B: NovaScreen (NVS) G Protein-Coupled Receptor Assay for rat Adrenergic, Alpha 1B Receptor (Adra1B) (AID 2283297). The gist of the method:
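Filter-binding radioligand competition on membranes from rat liver, read after 1 h by scintillation counting. Single-concentration duplicate screen at 25 uM, followed by concentration-response on actives, normalised to DMSO.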

For experiment [3], the system named is rabbit Platelet Activating Factor Receptor (PAF), gene 100354046. As to the kind of experiment: NVS_GPCR_rabPAF: NovaScreen (NVS) G Protein-Coupled Receptor Assay for rabbit Platelet Activating Factor Receptor (PAF) (AID 2283287). In outline:
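Rabbit platelet membrane preparation; radioligand displacement read by filter-based scintillation counting 1 h after dosing, loss of signal versus DMSO. Primary screen in duplicate at 25 uM, actives followed up in concentration series.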

The test system of experiment [4] is 5-hydroxytryptamine receptor 2C (pig). As to the kind of experiment: NVS_GPCR_p5HT2C: NovaScreen (NVS) G Protein-Coupled Receptor Assay for pig Serotonin, 5-Hydroxytryptamine Receptor 2C (5HT2C) (AID 2283288). In outline: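 Radioligand displacement on membranes from pig choroid plexus, detected by filter scintillation counting after 1 h. Tested first at a single 25 uM in duplicate, then in concentration-response for actives; DMSO served as baseline.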

Experiment [5] addresses human Opioid Receptor Mu (Opiate Mu), OPRM1 (gene 4988) (UniProt P35372). The experiment can be described thus: NVS_GPCR_hOpiate_mu: NovaScreen (NVS) G Protein-Coupled Receptor Assay for human Opioid Receptor Mu (Opiate Mu) (AID 2283290).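 Also: hits lower bound tracer signal versus DMSO meaning displacement of the ligand.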 In outline: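 CHO-derived receptor protein, cell-free; radioligand displacement, filtration + scintillation counting, read at 2.5 h. DMSO = negative control/baseline. Primary: 25 uM single conc, duplicate; secondary: concentration series.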

The target in experiment [6] is rat Serotonin, 5-Hydroxytryptamine Receptor 1 (5HT1), Non-Selective Binding, Htr1a (gene 24473) (UniProt P19327). As to the kind of experiment: NVS_GPCR_r5HT1_NonSelective: NovaScreen (NVS) G Protein-Coupled Receptor Assay for rat Serotonin, 5-Hydroxytryptamine Receptor 1 (5HT1), Non-Selective Binding (AID 2283286). The gist of the method: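 Binding of a radioligand to rat cortex membranes is read by filtration and scintillation counting after 1 h. Compounds were screened at 25 uM in duplicate. Actives were then titrated to a top of 50 uM. DMSO is the baseline.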
rat Serotonin, 5-Hydroxytryptamine Receptor 1 (5HT1), Non-Selective Binding, Htr1a (gene 24473), sequence (P19327 whole entry, looked up): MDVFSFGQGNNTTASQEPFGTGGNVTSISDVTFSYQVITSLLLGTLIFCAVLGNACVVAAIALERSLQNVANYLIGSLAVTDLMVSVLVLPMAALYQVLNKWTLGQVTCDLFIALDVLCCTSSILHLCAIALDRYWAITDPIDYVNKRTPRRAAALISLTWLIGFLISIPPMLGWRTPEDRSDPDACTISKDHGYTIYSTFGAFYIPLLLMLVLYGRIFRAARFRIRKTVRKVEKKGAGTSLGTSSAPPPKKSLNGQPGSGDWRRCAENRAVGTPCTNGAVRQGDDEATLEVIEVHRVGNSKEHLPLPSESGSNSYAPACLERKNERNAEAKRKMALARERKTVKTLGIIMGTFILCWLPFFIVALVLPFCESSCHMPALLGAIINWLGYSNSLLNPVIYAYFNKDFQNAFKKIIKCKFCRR

For experiment [7], the target named is rat Adrenergic, Alpha 1, Non-selective Receptor (Adra1), Adra1a (gene 29412) (UniProt P43140). As to the kind of experiment: NVS_GPCR_rAdra1_NonSelective: NovaScreen (NVS) G Protein-Coupled Receptor Assay for rat Adrenergic, Alpha 1, Non-selective Receptor (Adra1) (AID 2283289). The gist of the method: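 Chemicals first screened in duplicate at 25 uM, then actives tested in concentration series up to 50 uM. Binding measured as displacement of radioligand from rat forebrain membrane receptors, 1 h, filtration with scintillation readout; DMSO baseline.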
rat Adrenergic, Alpha 1, Non-selective Receptor (Adra1), Adra1a (gene 29412), sequence (P43140 whole entry, looked up): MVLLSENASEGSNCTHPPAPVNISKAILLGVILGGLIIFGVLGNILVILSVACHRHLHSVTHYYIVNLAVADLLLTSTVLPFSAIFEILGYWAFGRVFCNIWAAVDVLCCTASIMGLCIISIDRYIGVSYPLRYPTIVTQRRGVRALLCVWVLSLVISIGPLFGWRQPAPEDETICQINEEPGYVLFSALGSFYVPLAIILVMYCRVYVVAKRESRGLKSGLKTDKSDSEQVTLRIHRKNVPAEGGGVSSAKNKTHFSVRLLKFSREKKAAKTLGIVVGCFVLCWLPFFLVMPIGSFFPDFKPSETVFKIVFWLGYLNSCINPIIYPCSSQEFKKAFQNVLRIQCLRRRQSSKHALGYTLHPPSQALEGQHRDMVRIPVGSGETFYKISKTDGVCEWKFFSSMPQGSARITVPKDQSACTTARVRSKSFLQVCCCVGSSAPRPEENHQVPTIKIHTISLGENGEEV

Experiment [8] has as its target mouse Cholecystokinin, CCK2 Receptor (CCKB), Cckbr (gene 12426) (UniProt P56481). As to the kind of experiment: NVS_GPCR_mCKKBCentral: NovaScreen (NVS) G Protein-Coupled Receptor Assay for mouse Cholecystokinin, CCK2 Receptor (CCKB) (AID 2283293). The gist of the method: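 Mouse forebrain membrane preparation incubated 2 h with chemical and radioligand; bound radioactivity counted after filtration. Single-concentration duplicate screen at 25 uM, then concentration series to 50 uM max for hits, DMSO as baseline.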

The test system of experiment [9] is guinea pig Atrionatriuretic Peptide Receptor A (ANPA), gene 100135578. The experiment can be described thus: NVS_GPCR_gANPA: NovaScreen (NVS) G Protein-Coupled Receptor Assay for guinea pig Atrionatriuretic Peptide Receptor A (ANPA) (AID 2283291). In outline:
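Displacement of specific radioligand from guinea pig cerebellum membranes was read by scintillation after 1 h. A duplicate single-point screen at 25 uM was followed by a concentration series up to 50 uM, analysed relative to DMSO.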

The target of experiment [10] is guinea pig Bradykinin Receptor B2 (BK2), BDKRB2 (gene 100135486) (UniProt O70526). The experiment can be described thus: NVS_GPCR_gBK2: NovaScreen (NVS) G Protein-Coupled Receptor Assay for guinea pig Bradykinin Receptor B2 (BK2) (AID 2283292). In outline:
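Guinea pig ileum membrane preparation incubated 1 h with radioligand and test chemical; bound counts measured after filtration. Primary duplicate screening at 25 uM, then singleton concentration series with a 50 uM top dose; DMSO as baseline.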

Usually AC50 stands for the concentration at which the activity in the assay is half-maximal.

Results filed as inconclusive are left out. Calls of active or inactive are those of the source. The calls were made as follows: active = hit-call score of the fitted dose curve at least 0.9, where 1 is the maximum; inconclusive = response in the unintended direction; inactive = score below 0.9.

human Opioid Receptor Mu (Opiate Mu), OPRM1 (gene 4988), sequence (P35372 whole entry, looked up): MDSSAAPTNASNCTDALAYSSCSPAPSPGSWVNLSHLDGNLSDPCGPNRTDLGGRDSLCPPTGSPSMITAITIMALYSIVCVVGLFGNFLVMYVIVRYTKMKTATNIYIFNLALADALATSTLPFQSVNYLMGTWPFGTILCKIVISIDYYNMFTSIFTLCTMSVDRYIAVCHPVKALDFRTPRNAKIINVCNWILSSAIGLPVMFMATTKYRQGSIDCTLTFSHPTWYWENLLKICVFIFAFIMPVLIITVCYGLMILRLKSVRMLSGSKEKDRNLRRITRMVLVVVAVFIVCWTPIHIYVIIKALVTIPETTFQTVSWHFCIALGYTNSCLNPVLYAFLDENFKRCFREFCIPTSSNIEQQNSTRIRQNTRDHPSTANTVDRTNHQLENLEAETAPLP
guinea pig Bradykinin Receptor B2 (BK2), BDKRB2 (gene 100135486), sequence (O70526 whole entry, looked up): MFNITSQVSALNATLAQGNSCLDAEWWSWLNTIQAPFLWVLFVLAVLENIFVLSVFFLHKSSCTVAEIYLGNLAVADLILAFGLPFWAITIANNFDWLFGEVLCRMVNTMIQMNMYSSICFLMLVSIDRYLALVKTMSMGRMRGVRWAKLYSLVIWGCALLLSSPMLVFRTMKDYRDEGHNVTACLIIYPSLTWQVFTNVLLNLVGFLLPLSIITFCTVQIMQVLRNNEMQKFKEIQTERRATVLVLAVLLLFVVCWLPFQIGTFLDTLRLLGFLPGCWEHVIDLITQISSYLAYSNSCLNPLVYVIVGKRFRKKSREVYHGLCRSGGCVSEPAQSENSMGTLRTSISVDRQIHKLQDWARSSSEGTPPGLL
mouse Cholecystokinin, CCK2 Receptor (CCKB), Cckbr (gene 12426), sequence (P56481 whole entry, looked up): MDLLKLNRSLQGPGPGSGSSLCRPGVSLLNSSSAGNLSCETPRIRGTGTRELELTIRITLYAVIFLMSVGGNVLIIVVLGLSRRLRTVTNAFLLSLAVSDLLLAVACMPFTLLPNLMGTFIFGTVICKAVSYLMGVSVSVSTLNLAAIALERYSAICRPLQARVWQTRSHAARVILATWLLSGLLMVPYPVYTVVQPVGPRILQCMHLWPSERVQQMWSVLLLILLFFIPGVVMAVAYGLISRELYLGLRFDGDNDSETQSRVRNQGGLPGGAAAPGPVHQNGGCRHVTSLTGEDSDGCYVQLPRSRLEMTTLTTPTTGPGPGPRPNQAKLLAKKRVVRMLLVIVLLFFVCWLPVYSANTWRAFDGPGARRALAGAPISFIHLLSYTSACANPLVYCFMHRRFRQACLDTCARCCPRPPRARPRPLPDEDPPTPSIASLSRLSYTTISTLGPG

`O=C(N[C@H]1CN2CCC1CC2)c1cc2ccoc2cn1`: the results for the half-maximal activity concentration (AC50) in experiment [1] and in experiment [2] were 16.4 µM (active) and 11 µM (active), respectively. As for `CCCCCCCCCC[N+](C)(C)CCCCCCCCCC`, the AC50 in experiment [3] was 7.2 µM (active); in experiment [4], 21.1 µM (active); in experiment [5], 4.3 µM (active); in experiment [1], 21.9 µM (active). Turning to `O=C(O)C(F)(F)C(F)(F)C(F)(F)C(F)(F)C(F)(F)C(F)(F)C(F)(F)C(F)(F)C(F)(F)F`, the AC50 in experiment [5] was 25 µM (active). As for `Cc1ccccc1[N+](=O)[O-]`, in [6], the compound was called inactive.

Consider `Oc1ccc(C(c2ccc(O)cc2)(C(F)(F)F)C(F)(F)F)cc1`, for which the AC50 is 1.39 µM (active) in experiment [4]; 38.1 µM (active) in [7]; 4.93 µM (active) in experiment [5]; 11.7 µM (active) in [1]; 41.2 µM (active) in [2]. For `Clc1ccc(C(c2ccccc2Cl)C(Cl)(Cl)Cl)cc1` (stereo not drawn), in experiment [5], the compound was called inactive.

Consider `Cc1cc2c3c(c1)C(c1ccccc1)=N[C@@H](NC(=O)c1ccncc1)C(=O)N3CC2`, for which the AC50 in [6] was 6.17 µM (active).

For `CCOC(=O)C(O)(c1ccc(Cl)cc1)c1ccc(Cl)cc1`, the AC50 in experiment [3] was 7.46 µM (active).

`CC(C)(O)C(=O)Nc1ccc([N+](=O)[O-])c(C(F)(F)F)c1`: the AC50 in experiment [4] is 19.2 µM (active). Take `COc1ccc(O)c(C(C)(C)C)c1`: the AC50 in [4] was 13.2 µM (active); in experiment [1], 18.8 µM (active). In addition, the compound was classed as inactive in experiment [7] and in [8]. On to `NS(=O)(=O)C(F)(F)C(F)(F)C(F)(F)C(F)(F)C(F)(F)C(F)(F)C(F)(F)C(F)(F)F`, for which the compound was called inactive in experiment [5] and in [9].

As for `CCC(C)(c1ccc(O)cc1)c1ccc(O)cc1`, the AC50 in experiment [4] was 16.9 µM (active); in experiment [5] it was 9.36 µM (active); in [1], 16.5 µM (active).

As to `CC(C)C(=O)OCC(C)(C)C(OC(=O)C(C)C)C(C)C` (stereo not drawn), the compound was called inactive in experiment [10].

Regarding `CCOP(=S)(OCC)SCSC(C)(C)C`, the compound was classed as inactive in [4]. In the case of `CC1=C2C[C@H]3[C@@H](CC=C4C[C@@H](O)CC[C@@]43C)[C@@H]2CC[C@]12O[C@@H]1C[C@H](C)CN[C@H]1[C@H]2C`, the outcome in experiment [1] and in experiment [2] was inactive. Take `Oc1ccc(Cl)cc1Cl`: the compound was classed as inactive in experiment [4]. As for `O=S(=O)(O)C(F)(F)C(F)(F)C(F)(F)C(F)(F)C(F)(F)C(F)(F)F`, the result in [9] was inactive. Take `Cc1ccc(O)c(C)c1`: the call in experiment [4] and in [10] was inactive. `Nc1ccc(-c2ccc(N)cc2)cc1`: the outcome in experiment [2] was inactive. With `Cc1cc(O)ccc1Cl`, in [4], the AC50 is 9.65 µM (active). As to `CCC(C)(CC)c1cc(NC(=O)c2c(OC)cccc2OC)on1`, the result in [6] was inactive. As to `C[C@]12CCC(=O)C=C1CC[C@@H]1[C@@H]2CC[C@@]2(C)[C@H]1CC[C@]2(C)O`, in experiment [5], the result was inactive.

In the case of `ClC1=C(Cl)[C@]2(Cl)[C@@H]3[C@H]4C[C@H]([C@@H]5O[C@H]45)[C@@H]3[C@@]1(Cl)C2(Cl)Cl`, the compound was classed as inactive in [9].

In the case of `CC(C)(c1ccccc1)c1ccc(O)cc1`, the AC50 in experiment [4] was 17.9 µM (active); in [5], 11.8 µM (active); in experiment [8], 18.5 µM (active); in experiment [1] it was 23.7 µM (active).
